Laboratory results from PubChem BioAssay (EPA / NIEHS).
Where “and” joins values, the source holds several entries; their conditions need not be identical. Identical values can stand only once. Results filed as inconclusive are left out. Where a structure was tested more than once in an assay, its records may differ in their call. Calls of active or inactive are those of the source. Rule for the calls, unless noted: active = hit-call score of the fitted dose curve at least 0.9, where 1 is the maximum; inactive = score below 0.9.

Tests used:
[1] = APR_HepG2_CellCycleArrest_1hr: Apredica 1-hour HepG2 Assay for Cell Cycle Arrest (AID 2282666); conditions: high-content imaging, actives raise or lower the signal
Summary of the method: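 HepG2 cells exposed for 1 h to 0.39–200 uM compound (0.5% DMSO). Fixed, Hoechst-stained nuclei imaged by ArrayScan; DNA content quantified by Cell Cycle analysis; bidirectional fit against DMSO.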

[2] = ACEA_ER_80hr: ACEA Biosciences xCELLigence Real-Time Cell Analysis on Estrogen Receptor Agonism for Proliferation (AID 2282667; active = hit-call score of the fitted dose curve at least 0.9, where 1 is the maximum); conditions: T47D proliferation, impedance (xCELLigence), 80 h
Summary of the method: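 Impedance readout (RT-CES) of T47D proliferation at 80 h post-dose; gain of signal vs DMSO baseline. Compounds: 8 conc, 1:4 serial, top 100 uM final, ≤0.5% DMSO; biological duplicate.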

[3] = APR_HepG2_CellLoss_1hr: Apredica 1-hour HepG2 Assay for Cell Loss (AID 2282668); conditions: high-content imaging;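 note: curves fitted both ways against DMSO so gain or loss of cells counts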
Summary of the method: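 HepG2 cells were treated for 1 h with compound at 0.39–200 uM, in duplicate, in 0.5% DMSO. After formaldehyde fixation, Hoechst 33342-stained nuclei were imaged on an ArrayScan to count cells. Data were fitted bidirectionally versus DMSO.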

[4] = APR_HepG2_NuclearSize_1hr: Apredica 1-hour HepG2 Assay for Nuclear Size (AID 2282670); conditions: high-content imaging, actives raise or lower the signal
Summary of the method: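 HepG2 cells dosed 1 hr with 0.39–200 uM compound (0.5% DMSO), formaldehyde-fixed, Hoechst 33342-stained and imaged at 20x; nuclear diameter from nuclear stain, fitted bidirectionally against DMSO.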

[5] = APR_HepG2_p53Act_1hr: Apredica 1-hour HepG2 Assay for p53 Activation (AID 2282671); conditions: high-content imaging, actives raise or lower the signal
Summary of the method: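 HepG2 cells treated 1 h with compound at 0.39–200 uM (10 concentrations, duplicate) in 0.5% DMSO. Formaldehyde-fixed, permeabilised cells immunostained for p53 with Hoechst 33342; high-content imaging, bidirectional fit versus DMSO.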

[6] = APR_HepG2_MitoticArrest_1hr: Apredica 1-hour HepG2 Assay for Mitotic Arrest (AID 2282672); conditions: high-content imaging, actives raise or lower the signal
Summary of the method: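 HepG2 cells exposed 1 hr to compounds at 0.39–200 uM (0.5% v/v DMSO final), then fixed in 3.7% formaldehyde and immunostained for phospho-histone H3 with Hoechst 33342. Mitotic arrest scored by automated fluorescence imaging, fitted bidirectionally versus DMSO.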

[7] = APR_HepG2_P-H2AX_1hr: Apredica 1-hour HepG2 Assay for H2AX Phosphorylation (AID 2282673); conditions: high-content imaging, actives raise or lower the signal
Summary of the method: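 HepG2 dosed 1 hr at 0.39-200 uM (0.5% DMSO final), duplicate. Fixed in 3.7% formaldehyde, Triton permeabilized, immunostained for phospho-histone H2A.x (1:200) with Hoechst 33342; ArrayScan 20x imaging, bidirectional fit vs DMSO.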

[8] = APR_HepG2_MitoMembPot_1hr: Apredica 1-hour HepG2 Assay for Mitochondrial Membrane Potential (AID 2282675); conditions: imaging, actives raise or lower the signal
Summary of the method: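 HepG2 cells dosed 1 hour with 0.39–200 uM compound in duplicate, 0.5% DMSO final. MitoTracker Red CMXRos (250 nM, 30 min) loaded before formaldehyde fixation; fluorescence quantified by high-content imaging, bidirectional fitting versus DMSO.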

[9] = APR_HepG2_CellCycleArrest_24hr: Apredica 24-hour HepG2 Assay for Cell Cycle Arrest (AID 2282905); conditions: imaging, actives raise or lower the signal;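 note: cell cycle arrest scored as ratio of 2N to 4N nuclear DNA content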
Summary of the method: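 Cell cycle arrest is scored from nuclear DNA content measured by high-content imaging of Hoechst 33342-stained HepG2 cells following 24-hour treatment at ten concentrations up to 200 uM, with DMSO as baseline.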

[10] = APR_HepG2_StressKinase_1hr: Apredica 1-hour HepG2 Assay for Stress Kinase (AID 2282906); conditions: HepG2 stress kinase (phospho-c-Jun) imaging, actives raise or lower the signal
Summary of the method: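 HepG2 cells dosed 0.39-200 uM (0.5% DMSO) for 1 h, then formaldehyde-fixed. Stress kinase read by phospho-c-Jun immunofluorescence using high-content imaging; bidirectional fit vs DMSO.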

[11] = APR_HepG2_NuclearSize_24hr: Apredica 24-hour HepG2 Assay for Nuclear Size (AID 2282907); conditions: high-content imaging, actives raise or lower the signal
Summary of the method: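 Compounds in DMSO (final 0.5%) were added to human HepG2 hepatoma cells at ten concentrations up to 200 uM for 24 hr. Fixed nuclei were stained with Hoechst 33342, and nuclear diameter was quantified from automated images.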

[12] = APR_HepG2_CellLoss_24hr: Apredica 24-hour HepG2 Assay for Cell Loss (AID 2282908); conditions: high-content imaging;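 for AC50: fit in both directions so a hit may be cell loss or gain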
Summary of the method: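 Cell number is quantified by fluorescence imaging of Hoechst 33342-stained nuclei following dosing at 0.39–200 uM in 0.5% DMSO. Curves are fitted in both directions from the DMSO baseline.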

[13] = APR_HepG2_MicrotubuleCSK_24hr: Apredica 24-hour HepG2 Assay for Microtubule CSK Stabilty (AID 2282909); conditions: HepG2 microtubule cytoskeleton imaging, actives raise or lower the signal
Summary of the method: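 Steps: dose HepG2 for 24 h (0.39–200 uM, 0.5% DMSO); fix 30 min in 3.7% formaldehyde at room temperature; permeabilize; stain alpha-tubulin 60 min; image microtubule cytoskeleton at 20x. Signal change fitted in both directions relative to DMSO.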

[14] = APR_HepG2_MitoticArrest_24hr: Apredica 24-hour HepG2 Assay for Mitotic Arrest (AID 2282910); conditions: high-content imaging, actives raise or lower the signal
Summary of the method: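 HepG2 cells, 24 h exposure at 0.39-200 uM (10 concentrations, duplicate, 0.5% DMSO). Fixed, stained for phospho-histone H3 with Hoechst; imaged by high-content microscopy, bidirectional fit versus DMSO.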

[15] = APR_HepG2_MitoMass_24hr: Apredica 24-hour HepG2 Assay for Mitochondrial Mass (AID 2282912); conditions: high-content imaging, actives raise or lower the signal
Summary of the method: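 The liver line HepG2 was dosed in duplicate across a 0.39–200 uM series, with final DMSO held at 0.5% v/v, and harvested at 24 hr. High-content imaging measured mitochondrial dye staining.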

[16] = APR_HepG2_p53Act_24hr: Apredica 24-hour HepG2 Assay for p53 Activation (AID 2282913); conditions: high-content imaging, actives raise or lower the signal;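 note: p53 protein immunofluorescence averaged per cell in HepG2 with Hoechst nuclei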
Summary of the method: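 Read-out: Cy5 immunofluorescence for p53 in fixed, permeabilized HepG2, imaged by HCS with Hoechst-defined nuclei. Dosing was 24 hr at 0.39–200 uM in 0.5% DMSO. Curves were fitted bidirectionally relative to DMSO.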

[17] = APR_HepG2_CellCycleArrest_72hr: Apredica 72-hour HepG2 Assay for Cell Cycle Arrest (AID 2282914); conditions: high-content imaging, actives raise or lower the signal
Summary of the method: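 HepG2, 72 hr exposure, 10-point 0.39–200 uM, duplicate, 0.5% DMSO final. Fix 3.7% formaldehyde 30 min RT, Triton X-100 0.5%, Hoechst 33342 2 ug/mL. ArrayScan 20x, six fields/well; DNA content per nucleus; bidirectional fit vs DMSO.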

[18] = APR_HepG2_MicrotubuleCSK_1hr: Apredica 1-hour HepG2 Assay for Microtubule CSK Stabilty (AID 2282669); conditions: HepG2 microtubule cytoskeleton imaging, actives raise or lower the signal
Summary of the method: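 HepG2 cells exposed 1 h to 0.39–200 uM compound (0.5% DMSO, duplicates), then formaldehyde-fixed, permeabilized and immunostained for alpha-tubulin with Hoechst nuclei. Imaged by ArrayScan high-content analysis; bidirectional fit versus DMSO.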

[19] = APR_HepG2_MitoMembPot_24hr: Apredica 24-hour HepG2 Assay for Mitochondrial Membrane Potential (AID 2282911); conditions: imaging, actives raise or lower the signal
Summary of the method: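 HepG2, 24 hr dosing, 10 concentrations 0.39–200 uM, 0.5% DMSO final. Live-cell MitoTracker Red CMXRos 250 nM 30 min, then 3.7% formaldehyde fix. HCS fluorescence imaging, 20x; bidirectional fit vs DMSO baseline.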

Measured: AC50

CNC(=S)S
active: [9] 20.5 µM | [12] 80.1 µM | [13] 74.4 µM | [14] 85.2 µM
not listed: [18] | [19]
inactive: all other assays above

CCOc1cc(Oc2ccc(C(F)(F)F)cc2Cl)ccc1[N+](=O)[O-]
not listed: [3] | [6] | [7] | [19]
inactive: all other assays above

CCOC(=O)C(Cl)Cc1cc(-n2nc(C)n(C(F)F)c2=O)c(F)cc1Cl (configuration not stated)
not listed: [6] | [18] | [19]
inactive: all other assays above

CCc1nn(C)c(C(=O)NCc2ccc(C(C)(C)C)cc2)c1Cl
active: [2] 18.3 nM | [10] 9.39 µM | [12] 86.9 µM | [13] 19.8 µM
not listed: [3] | [18] | [19]
inactive: all other assays above

CC(C)Oc1cc(-n2nc(C(C)(C)C)oc2=O)c(Cl)cc1Cl
active: [12] 50.8 µM | [13] 46.4 µM
not listed: [3] | [6] | [7] | [19]
inactive: all other assays above

CO/C=C(/C(=O)OC)c1ccccc1Oc1cc(Oc2ccccc2C#N)ncn1
active: [2] 11.1 µM [middle of 5 runs] | [9] 39.3 µM and 692 nM | [12] 16.2 µM and 36.5 µM | [19] 21.2 µM | [16] 110 µM | [17] 21 µM and 3.09 µM and 5.96 µM
inactive: [1] | [2] | [18] | [4] | [5] | [7] | [8] | [9] | [10] | [11] | [12] | [13] | [14] | [19] | [15] | [16] | [17]
